Test results reported in PubChem BioAssay AID588726 (The Scripps Research Institute Molecular Screening Center, 2011).
The whole screen tested about 360,000 compounds, of which about 8,200 (2.3%) were called active. Shown is part of a subset that was picked to be rich in actives. A number with no mark means an inactive call. Cut-off read from the data, not from the text of the source: active = inhibition above about 27%; inactive = the rest.

target: Fructose-bisphosphate aldolase (Mycobacterium tuberculosis (strain ATCC 25618 / H37Rv)) (UniProt P9WQA3); test: M. tuberculosis aldolase activity blockers – biochemical, fluorescence, strain H37Rv, primary screen (AID 588726);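 note: 0% = vehicle and 100% = reference inhibitor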; conditions: purified M. tuberculosis FBA, fluorescence read-out, at 1 µM, stronger effect = higher value
Sequence (P9WQA3 whole entry, looked up): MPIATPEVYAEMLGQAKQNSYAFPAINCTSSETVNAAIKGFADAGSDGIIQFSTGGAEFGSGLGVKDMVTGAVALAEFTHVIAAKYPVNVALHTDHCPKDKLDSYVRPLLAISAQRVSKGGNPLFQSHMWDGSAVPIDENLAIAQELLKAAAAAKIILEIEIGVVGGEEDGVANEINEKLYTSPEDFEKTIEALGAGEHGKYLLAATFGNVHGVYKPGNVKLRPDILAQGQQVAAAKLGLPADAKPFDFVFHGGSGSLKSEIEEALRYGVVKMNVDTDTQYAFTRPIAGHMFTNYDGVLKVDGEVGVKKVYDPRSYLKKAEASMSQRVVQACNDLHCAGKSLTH

In order of falling inhibition:
1. Cc1c(NC(=O)c2cc(-c3ccc(Cl)s3)nc3ccccc23)c(=O)n(-c2ccccc2)n1C  13%
2. Cc1cc(C(=O)N2CCN(c3ccccn3)CC2)c(C)o1  9.35%
3. O=S(=O)(c1cccc(-c2nnc(SC(F)F)n2-c2ccccc2)c1)N1CCCCC1  5.7%
4. O=C(NCc1ccccc1)c1ccc(CNc2c(N3CCCC3)c(=O)c2=O)cc1  4.44%
5. CC1CCCC(NC(=O)c2cc(-c3ccncc3)nc3ccccc23)C1C (stereo not drawn)  4%
6. Cc1ccc(S(=O)(=O)N2CCN(C(=O)c3ccccc3-c3nc4ccccc4s3)CC2)c(C)c1  1.65%
7. CCc1ccccc1N1C(=O)C2C3CC(=O)C(c4ccccc43)C2C1=O (stereo not drawn)  1.36%
8. O=C(NNC(=O)c1cc(-c2ccccc2Cl)nc2ccccc12)c1csc(N2CCOCC2)n1  1.04%
9. CSCCC(NC(=O)c1ccco1)C(=O)NCCc1ccc(F)cc1 (stereo not drawn)  0.46%
10. CN1C(=O)/C(=C\c2cc(Br)cs2)c2ccccc21  0.16%
11. COc1ccc(C)cc1NC(=O)c1[nH]c(C)c(C(C)=O)c1C  0.08%
12. CCc1ccc(OCC(O)CN2CCN(CCO)CC2)cc1 (stereo not drawn)  -0.21%
13. CC1CCN(C(=O)Cn2cc(C(=O)c3ccco3)c3ccccc32)CC1  -0.4%
14. Cc1nc(-c2ccc(Cl)cc2)sc1C1(C)CC(c2ccc(Br)cc2)=NO1 (stereo not drawn)  -1.45%
15. CCc1ccc(NC(=O)CCNS(=O)(=O)c2cccs2)cc1  -1.53%
16. Cc1ccc(CN2CCC(N3CCC(C(=O)NCC4CCCO4)CC3)CC2)o1 (stereo not drawn)  -1.69%
17. Cc1cccc(C(=O)N2CCC(c3nc4ccccc4s3)CC2)c1  -2.02%
18. Cc1cc(C(=O)NNC(=O)c2cccc(S(=O)(=O)N3CCOCC3)c2)c2ccccc2n1  -2.38%

With `CCC1C(=O)c2ccccc2N(C)C1=O` (stereo not drawn) the inhibition was 34.5% (active).
`CC(=O)N1CCN(C(=O)c2cc(-c3ccc(Cl)s3)nc3ccccc23)CC1` was tested, and the inhibition was 83.4% (active).
For `CC(=O)N1CCN(C(=O)c2cc(-c3ccc(C)o3)nc3ccccc23)CC1`, the inhibition was 131% (active).
`CC1CCCN(C(=O)c2cc(-c3ccco3)nc3ccccc23)C1` (stereo not drawn) was tested, and the inhibition was 114% (active).
With `O=C(c1cc(-c2ccc(Cl)s2)nc2ccccc12)N1CCOCC1` the inhibition was 93.6% (active).
